Screening results from PubChem BioAssay.
KCNQ2 block – rat KCNQ2 potassium channel inhibitors, primary screen, cell-based, CHO-K1, FluxOR thallium flux, B-score; 20 min; active compounds read low; B-score at 10 µM; 310,000 compounds, 1.1% hits; AID 2156, 2009;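 active = fluorescence ratio B-score at most minus 3 library SDs, with starting brightness B-score within 2 library SDs, cut at about -5.5 in these data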
Target sequence (O88943 whole entry, looked up): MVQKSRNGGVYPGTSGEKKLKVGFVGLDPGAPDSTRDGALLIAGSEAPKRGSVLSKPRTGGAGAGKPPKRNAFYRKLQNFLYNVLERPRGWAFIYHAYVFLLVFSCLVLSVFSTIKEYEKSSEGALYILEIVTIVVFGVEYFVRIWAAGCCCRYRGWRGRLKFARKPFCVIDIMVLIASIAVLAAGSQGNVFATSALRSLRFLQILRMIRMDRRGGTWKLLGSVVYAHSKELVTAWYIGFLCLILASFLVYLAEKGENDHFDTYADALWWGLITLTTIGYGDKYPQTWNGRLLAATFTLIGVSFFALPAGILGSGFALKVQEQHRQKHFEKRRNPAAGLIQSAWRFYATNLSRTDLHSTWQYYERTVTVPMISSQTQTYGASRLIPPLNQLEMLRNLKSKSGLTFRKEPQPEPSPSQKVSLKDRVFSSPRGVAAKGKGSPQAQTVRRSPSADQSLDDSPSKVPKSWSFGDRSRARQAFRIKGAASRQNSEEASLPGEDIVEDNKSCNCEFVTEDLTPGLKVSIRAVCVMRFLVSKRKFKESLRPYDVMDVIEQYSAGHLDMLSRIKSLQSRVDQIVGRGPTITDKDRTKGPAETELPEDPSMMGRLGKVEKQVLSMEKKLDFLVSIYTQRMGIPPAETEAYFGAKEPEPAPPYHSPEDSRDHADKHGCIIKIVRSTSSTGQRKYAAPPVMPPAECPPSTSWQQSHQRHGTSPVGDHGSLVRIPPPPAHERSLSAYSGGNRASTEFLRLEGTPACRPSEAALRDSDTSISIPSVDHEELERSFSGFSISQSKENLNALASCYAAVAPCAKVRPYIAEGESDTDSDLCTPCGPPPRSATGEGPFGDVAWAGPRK
KCNQ2 enhance – potentiators of rat KCNQ2 potassium channel; 310,000 compounds, 0.54% hits; CHO-K1 KCNQ2, FluxOR thallium flux fluorescence; active compounds read high; Potassium voltage-gated channel subfamily KQT member 2 (Rattus norvegicus), O88943; B-score at 10 µM; AID 2239, 2010;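 active = fluorescence ratio B-score at least 3 SD of library B-scores, with initial fluorescence B-score within 3 of them, cut at about 5.3 in these data; same plate scores as AID 2156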;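 also: B-score of peak minus minimum over baseline fluorescence ratio after K+ and Tl+ stimulus; positive B-score means potentiation of KCNQ2 with more thallium influx and brighter signal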
Kir21 confirm – mouse Kir2.1 channel blockers, retest, confirmation, cell-based, FluxOR thallium flux, duplicate | shares compounds with KCNQ2 enhance | Kir2.1-expressing cells, FluxOR thallium flux fluorescence; active compounds read low | 2,300 compounds, 41% hits | Tl flux remaining, % of negative control (active compounds read low), % at 10 µM;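 active = Primary-screen hit whose thallium flux fell at least 3 control SD below untreated wells in both duplicates, with normal baseline fluorescence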
HEK293 Tl flux – alters thallium flux in parental HEK293 cells, Kir2.1 counter-screen; 2,300 compounds, 19% hits; FluxOR signal as % of negative control (100 = no effect), % at 10 µM; shares compounds with KCNQ2 enhance; FluxOR thallium flux fluorescence; 0% = unstimulated blank wells;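 active = dye signal at least 3 control SD above or below untreated wells in both duplicates, raw fluorescence within 3, either direction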;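 also: percent is based on the flux ratio of peak minus minimum fluorescence over baseline F0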
CHO-K1 ctr – nonspecific thallium flux increase in parental CHO-K1, confirmation, counter-screen for KCNQ2 potentiator project, cell-based, FluxOR thallium flux, duplicate | shares compounds with KCNQ2 enhance | parental CHO-K1 cells, FluxOR thallium flux fluorescence; zero = vehicle mean+3SD, 100% = vehicle-minus-blank window | activity increase over 3SD of controls, % at 10 µM | 1,200 compounds, 43% hits | AID 2282, 2010;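 active = signal rise of at least 3 SD above the untreated control mean, in both duplicate wells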;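 also: counter screen of KCNQ2 potentiator hits so any rise reflects channel-independent effects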
KCNQ1 sel pot – human KCNQ1 channel potentiation off-target, confirmation, selectivity assay for KCNQ2 potentiator project, cell-based, CHO, FluxOR thallium flux; shares compounds with KCNQ2 enhance; CHO KCNQ1 stable, FluxOR thallium flux fluorescence; beyond 3SD, as % of vehicle-control signal; AID 2283, 2010; activation over 3SD threshold, % at 10 µM; 1,200 compounds, 28% hits;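 active = fluorescence ratio rise of at least 3 SD of vehicle wells above their mean, in both replicate wells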
KCNQ2 pot confirm – rat KCNQ2 channel potentiators, confirmation, cell-based, CHO, FluxOR thallium flux, duplicate; shares compounds with KCNQ2 enhance; CHO-KCNQ2 cells, FluxOR thallium flux fluorescence; potentiation, less the hit threshold, % at 10 µM; 1,200 compounds, 68% hits; AID 2287, 2010;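 active = fluorescence ratio rising 3 SD or more over the vehicle control mean in both replicates, plus primary screen hit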;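 also: peak minus minimum thallium fluorescence divided by baseline after K/Tl stimulus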
Kir21 spec – mouse Kir2.1 channel activation off-target, confirmation, selectivity assay for KCNQ2 potentiator project, cell-based, HEK293, FluxOR thallium flux; shares compounds with KCNQ2 enhance; HEK293 Kir2.1, FluxOR thallium flux fluorescence; activity over 3SD threshold, % at 10 µM; 1,200 compounds, 2% hits; AID 2345, 2010;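 active = fluorescence ratio rise of at least 3 SD above the vehicle-control mean, seen in both replicates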
KCNQ2 W236L pot – potentiators of retigabine-insensitive KCNQ2 W236L, mechanism study for KCNQ2 potentiator project, cell-based, rat KCNQ2 W236L, CHO, automated patch clamp. automated patch clamp current. current increase over 3SD of negative controls (%), active compounds read high, % at 25 µM. 940 compounds, 10% hits. shares compounds with KCNQ2 enhance;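 active = current increase at least 3 SD of the untreated controls above them in both duplicate recordings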
A number is an active result; – = inactive; · = not tested or not shown. The list is not random: actives were taken first. Their share in the collection is about 1.6%.

SMILES	KCNQ2 block	KCNQ2 enhance	Kir21 confirm	HEK293 Tl flux	others
Cc1ccc(Oc2ccc(NC(=O)c3ccco3)cc2)cc1	–	14	–	73%	CHO-K1 ctr=–;KCNQ1 sel pot=–;KCNQ2 pot confirm=33;Kir21 spec=–;KCNQ2 W236L pot=19%
CSc1ccccc1NC(=O)COC(=O)CCc1ccccc1	–	–	·	·
CC(C)Oc1ccccc1NC(=O)CSc1nc2ccccc2c(=O)n1C	–	–	58%	–
COc1cc(C)c(C)cc1S(=O)(=O)n1c(C)nc2ccccc21	–	·	·	·
COC(=O)/C=C1\OC(c2ccccc2)=CC1=O	-12.7	–	53.5%	66.0%
CCN1CCN(S(=O)(=O)c2ccc(Cl)c(C(=O)Nc3ccccc3N3CCOCC3)c2)CC1	–	·	·	·
CC(C)(C)OC(=O)CNC(=O)c1nc[nH]c1C(=O)N1CCNCC1	–	–	·	·
COc1ccc(CN(C)CC2CCCN(CCc3ccc(F)cc3)C2)cc1OC (stereo not given)	–	·	62%	–
CCN(Cc1ccccc1)S(=O)(=O)c1ccc2c(c1)NC(=O)CC(=O)N2	–	·	·	·
CCN(c1ccccc1)S(=O)(=O)c1ccc(NC(=O)c2nc(S(C)(=O)=O)ncc2Cl)cc1	–	9	–	74%	CHO-K1 ctr=–;KCNQ1 sel pot=–;KCNQ2 pot confirm=–;Kir21 spec=–;KCNQ2 W236L pot=–
CC(C)CCNC(=O)C(c1ccc(O)cc1)N(Cc1ccco1)C(=O)CCC(=O)Nc1nccs1 (stereo not given)	–	–	·	·
COc1ccc(CN(C)CC(O)COC(c2ccc(OC)cc2)c2ccc(OC)cc2)cc1 (stereo not given)	–	·	50%	–
C[n+]1cccc(/C=N/NC(=O)CC23CC4CC(CC(C4)C2)C3)c1	–	–	·	·
COc1ccc(C/C(C)=N\NC(=O)c2cn(C)c3ccccc23)cc1OC	–	·	·	·
CC(C)Oc1ccc(/C=C/C(=O)NCC2COc3ccccc3O2)cc1 (stereo not given)	–	·	·	·
COc1ccc(Cc2noc(CN3CCN(Cc4cccc(Cl)c4)CC3)n2)cc1OC	–	7.2	–	–	CHO-K1 ctr=43;KCNQ1 sel pot=–;KCNQ2 pot confirm=–;Kir21 spec=–
COc1ccc(N2CCN(S(=O)(=O)CCNC(=O)C3CCCCC3)CC2)cc1	–	–	·	·
CC(C)Cc1ccc(C(C)C(N)=NCCc2ccccc2)cc1 (stereo not given)	–	·	–	–
COc1ccccc1C(=O)NCCC(=O)Nc1ccc(OC(F)(F)F)cc1	–	–	·	·
COc1cc(OCc2ccccc2)c(C(=O)/C=C/c2ccc3c(c2)OCO3)c(OC)c1OC	–	·	·	·
COc1cc(-c2nc3ccccn3c2NCC2CCCO2)ccc1O (stereo not given)	–	–	·	·
O=C(CSC1=NCCN1)Nc1ccccc1[N+](=O)[O-]	–	·	·	·
CC(C)NS(=O)(=O)c1ccc(Oc2ncc(C(F)(F)F)cc2Cl)cc1	–	·	·	·
CC1C(=O)N2CCCc3cc(NC(=O)c4ccccc4Br)cc1c32 (stereo not given)	–	·	·	·
CCN(c1ccccc1)S(=O)(=O)c1ccc(C(=O)Nc2ncccc2O)cc1	–	·	·	·
SMILES	KCNQ2 block	KCNQ2 enhance	Kir21 confirm	HEK293 Tl flux	others
COc1ccc(F)c(CN(C)CC2CCCN(CCc3ccc(F)cc3)C2)c1 (stereo not given)	–	·	31%	–
O=C(O)c1ccccc1-c1ccccc1C(=O)NCc1ccccc1Cl	–	–	·	·
CC(=O)N1CCN(c2cc(N3CCCC3)c(F)cc2[N+](=O)[O-])CC1	–	·	·	·
CCCCc1ccc(NC(=O)CSc2nnc(CNC(=O)c3ccco3)o2)cc1	–	–	·	·
CCOc1ccc(NS(=O)(=O)c2ccc(OC)c(C)c2)cc1	–	–	–	–
Nc1c(-c2ccccc2Cl)cnn1-c1cccc([N+](=O)[O-])c1	–	5.3	–	127%	CHO-K1 ctr=–;KCNQ1 sel pot=–;KCNQ2 pot confirm=2.3;Kir21 spec=–;KCNQ2 W236L pot=–
O=C(Nc1ccccc1C(=O)Nc1ccncc1)c1ccccc1	–	–	·	·
COc1ccc(C2c3ccc4ccccc4c3Oc3ncn(CCCN(C)C)c(=N)c32)cc1 (stereo not given)	-6.14	–	36.5%	–
CSc1ncc(Cl)c(C(=O)Nc2nnc(SC)s2)n1	–	–	·	·
COc1ccc(CCNC(=O)C(C)SCc2ccccc2)cc1 (stereo not given)	–	–	41%	–
Cc1cccc(CN2CCc3c([nH]c4ccccc34)C2)c1	–	–	43%	–
O=c1c(-c2ccc(Cl)cc2)[n+]([O-])c2ccccc2n1O	–	6.3	–	220%	CHO-K1 ctr=–;KCNQ1 sel pot=–;KCNQ2 pot confirm=–;Kir21 spec=–;KCNQ2 W236L pot=–
CC(=O)Nc1ccc(NC(=O)c2ccccc2N(C)S(=O)(=O)c2ccc(C)cc2)cc1	–	–	·	·
CCOC(=O)N1CCN(C(=O)c2ccc3c(=O)n(CCC4=CCCCC4)c(=S)[nH]c3c2)CC1	–	–	·	·
CCNC1=C(Cl)C(=O)c2ccccc2C1=O	–	–	·	·
CC(=O)Nc1ccc(NC(=O)CC(C)n2ccnc2)cc1 (stereo not given)	–	·	·	·
CC(C)(C)C(=O)NC(=S)NNC(=O)C(c1ccccc1)c1ccccc1	–	6.64	–	65.5%	CHO-K1 ctr=–;KCNQ1 sel pot=–;KCNQ2 pot confirm=–;Kir21 spec=–
Cc1cc(C)c(S(=O)(=O)N2CCCCC2CCNC(=O)C(=O)NCCN2CCOCC2)c(C)c1 (stereo not given)	–	·	·	·
Cc1cccc(-c2cccc(NC(=O)C3CCCN(C(=O)c4csc(C)n4)C3)c2)c1 (stereo not given)	–	·	·	·
O=C(Nc1ccccc1)NC1CCCCCCC1	–	–	·	·
Cc1cc(C)c2ccc(/C=N/O)nc2c1O	–	12	–	–	CHO-K1 ctr=147;KCNQ1 sel pot=12;KCNQ2 pot confirm=–;Kir21 spec=–;KCNQ2 W236L pot=–
O=C(NCCCc1ccccc1)[C@@H]1Cc2ccccc2CN1	–	·	·	·
Cc1c(C(=O)NC2CCN(Cc3ccccc3)C2)oc2ccc(Br)cc12 (stereo not given)	–	·	59.5%	–
S=c1nc[nH]c2c1cnn2-c1ccccc1	–	10	–	162.0%	CHO-K1 ctr=31.5;KCNQ1 sel pot=–;KCNQ2 pot confirm=2.7;Kir21 spec=–;KCNQ2 W236L pot=–
CC(=O)N(CCC(c1ccccc1)c1ccco1)Cc1cccs1 (stereo not given)	-7.79	–	47.0%	–
CCOC(=O)C(C(=O)OCC)C(C(=O)OCC)N1CCOCC1 (stereo not given)	–	14.6	·	·	CHO-K1 ctr=–;KCNQ1 sel pot=23.9;KCNQ2 pot confirm=35.0;Kir21 spec=–;KCNQ2 W236L pot=–
CCOP(=O)(OCC)C(Nc1ccc(C(=O)O)cc1)c1ccccc1 (stereo not given)	–	–	·	·
